Screening data as filed in PubChem.
FBW7 act: FBW7 E3 ligase activators, primary screen, biochemical, AlphaScreen, human | AlphaScreen FBW7–phospho-cyclin E peptide binding, activator screen | AID 1259310, 2017 | 650,000 compounds, 0.13% hits | normalized activity (activation), % at 26.1 µM; in the data active = normalized activity above about 1.9%;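 note: purified mutant Fbw7 with reduced substrate affinity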
GPR151 activ: activators of human GPR151, primary screen, cell-based, PathHunter beta-arrestin, luminescence; activation, % at 11.2 µM; G-protein coupled receptor 151 (Homo sapiens), Q8TDV0; 650,000 compounds, 1% hits; PathHunter beta-arrestin GPR151 cells; in the data active = activation above about 4.9%;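 note: 0% = median of compound wells and 100% = cells with positive control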
TEAD-YAP inh: TEAD-YAP interaction inhibition, primary screen, TEAD-YAP interaction inhibitor project, luminescence, HEK-TIYL cells; TEAD-Gal4/YAP UAS-luciferase luminescence; inhibition, % at 9.12 µM; 640,000 compounds, 1.4% hits; in the data active = inhibition above about 32%;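 note: 0% = median of test compound wells and 100% = reference inhibitor wells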
MITF primary: MITF inhibitors, primary screen, biochemical, AlphaScreen, human | inhibition, % at 2.6 µM | AlphaScreen MITF homodimerization, bead proximity signal | 650,000 compounds, 0.91% hits; in the data active = inhibition above about 50%;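 note: 0% = vehicle wells with protein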
Target sequence (O75030 whole entry, looked up): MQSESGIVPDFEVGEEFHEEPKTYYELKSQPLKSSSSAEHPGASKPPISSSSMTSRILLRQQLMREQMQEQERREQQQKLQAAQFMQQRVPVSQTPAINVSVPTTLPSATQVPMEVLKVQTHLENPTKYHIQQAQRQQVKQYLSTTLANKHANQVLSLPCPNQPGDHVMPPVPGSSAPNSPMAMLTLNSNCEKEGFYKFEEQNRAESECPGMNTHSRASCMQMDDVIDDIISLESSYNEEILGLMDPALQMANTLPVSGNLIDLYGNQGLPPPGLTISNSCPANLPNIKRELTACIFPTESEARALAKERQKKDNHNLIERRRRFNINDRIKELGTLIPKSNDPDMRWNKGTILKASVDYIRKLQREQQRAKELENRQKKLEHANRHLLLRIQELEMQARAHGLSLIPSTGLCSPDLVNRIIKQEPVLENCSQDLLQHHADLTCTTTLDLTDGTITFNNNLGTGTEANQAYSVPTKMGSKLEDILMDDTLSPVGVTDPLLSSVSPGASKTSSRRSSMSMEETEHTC
MITF inh conf: MITF inhibitors, retest of hits, confirmation, biochemical, AlphaScreen, triplicate. 4,700 compounds, 16% hits. AlphaScreen MITF homodimerization, biotin/His-MITF beads. inhibition, % at 2.6 µM. shares compounds with MITF primary;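 active = inhibition above a cutoff derived from the DMSO control wells, cut at about 28% in these data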;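 note: 0% = MITF dimer wells with DMSO only; inhibitors lower the bead chemiluminescence by keeping MITF from dimerizing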
AS interf DR: AlphaScreen optical interference compounds, dose response, counter-screen, biochemical, HTS. shares compounds with MITF primary. AlphaScreen optical interference counterscreen, cell-free. IC50, µM. 480 compounds, 6% hits. AID 1259373, 2018; call rule not given here
AlphaScreen intf2: AlphaScreen optical interference compounds, counter-screen for MITF inhibitor project, biochemical, triplicate. shares compounds with MITF primary. LysRS AlphaScreen counterscreen, signal interference. inhibition, % at 2.6 µM. 4,700 compounds, 7.6% hits. AID 1259376, 2018;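 active = inhibition above a cutoff derived from the DMSO control wells, cut at about 30% in these data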
Numbers without * were called inactive; / = no result shown. In the library only some 3.4% were active in any assay of this set; here they are far more common.

SMILES	FBW7 act	GPR151 activ	TEAD-YAP inh	MITF primary	MITF inh conf	AlphaScreen intf2	others
COc1ccccc1NC(=O)c1c(OC)cccc1OC	0	-1	15	-8	/	/
COc1ccc(CN2CCN(Cc3ccc(Cl)cc3)CC2)c2ccccc12	0	0	2	83*	13	20
O=C1CSC(c2c(F)cccc2Cl)N1c1cccc(C(F)(F)F)c1 (centres undefined)	0	2	-3	10	/	/
O=C1N[C@@H](Cc2c[nH]c3ccccc23)C(=O)N2CCN(C(=O)NC3CCCCC3)C[C@H]12	0	-2	12	76*	72*	-9	AS interf DR=>6.5
CN(CCC(N)=O)Cc1ccc(F)cc1	0	-3	11	56*	-12	-8
COc1ccc(OC)c(CN2CCN(Cc3ccco3)CC2)c1	0	1	-4	79*	10	13
CCOc1ccc(NC(=O)CNC(=O)c2ccccc2)cc1	0	-1	-25	7	/	/
O=C(Nc1cc([N+](=O)[O-])ccc1F)c1cccc(Br)c1	0	1	18	-3	/	/
O=C(NCc1ccco1)C1CC(c2ccccc2F)=NO1 (centres undefined)	0	1	5	2	/	/
Cc1ccc(NS(=O)(=O)c2ccc3c(c2)OCCN3C)cc1C	0	1	20	4	/	/
COc1ccc(S(=O)(=O)N2CCCCC2C(=O)O)cc1 (centres undefined)	0	0	8	68*	10	15
Cc1cc(C)nc(/N=C(\N)Nc2ccc([N+](=O)[O-])cc2C)n1	0	2	-1	0	/	/
CN1CCN(C2CCN(C(=O)c3ccc(-c4ccccc4)cc3)CC2)CC1	0	0	-4	69*	-1	0
FC(F)SCc1ccc(CNC2CCN(Cc3ccccc3)CC2)o1	0	1	1	54*	15	19
COc1cc(OC)c(OC)cc1CN1CCN(Cc2ccc(C)cc2)CC1	0	1	1	63*	71*	16	AS interf DR=>5.8
C=CCN1C(=O)/C(=C\c2cc(C)n(-c3ccccc3)c2C)C(C(=O)OC)=C1C	0	0	8	-20	/	/
Clc1ccc(SCCN2CCNCC2)cc1	0	0	11	31	/	/
O=C(c1ccc([N+](=O)[O-])cc1)N1CCSC1c1ccc(Br)cc1 (centres undefined)	2	-1	0	70*	-13	-3
CC(C)CC(=O)N1CCN(Cc2ccncc2)CC1	0	-1	-2	65*	8	14
COCCCNCCCOc1ccc(C(C)(C)c2ccccc2)cc1	0	0	5	76*	2	5
CCOC(=O)N1CCN(C(=O)CN2CCN(CC)CC2)CC1	0	-1	0	71*	3	9
COc1ccc(OCCCN2CCN(c3ccccc3OC)CC2)cc1	0	1	8	81*	53*	39*
OC(COc1ccccc1)CN1CCOCC1 (centres undefined)	0	0	1	-1	/	/
O=C(/C=C/c1ccco1)/C=C/c1ccco1	0	1	9	68*	77*	97*
O=C1c2ccccc2C(=O)N1c1ncc(Cc2ccc(Cl)cc2)s1	0	-1	14	59*	12	18
SMILES	FBW7 act	GPR151 activ	TEAD-YAP inh	MITF primary	MITF inh conf	AlphaScreen intf2	others
Cc1[nH]c(=O)[nH]c(=O)c1S(=O)(=O)NCCc1c(C)[nH]c2ccccc12	0	0	1	-3	/	/
Cc1ccc(S(=O)(=O)N/N=C/c2ccccc2O)cc1	0	1	2	-11	/	/
CC(=O)c1c(C)oc2ccc(NS(=O)(=O)c3ccc(Cl)c(C)c3)cc12	1	0	0	-5	/	/
COc1ccc(C(=O)N/N=C(/C)CC(=O)Nc2ccccn2)cc1OC	1	1	-4	60*	4	13
CC(=O)c1ccc(N2CCN(C(=O)c3ccc4c(c3)OCO4)CC2)cc1	0	0	-8	-11	/	/
COc1cc(CNc2cccc(C)c2)cc(OC)c1OC	0	2	15	55*	-2	2
O=C(N/N=C\c1c[nH]c2ccccc12)c1ccc(O)cc1	0	0	-3	1	/	/
COc1cc(OC)cc(C(=O)N2CCN(C3CCN(Cc4ccccc4)CC3)CC2)c1	0	-3	0	59*	1	-3
CCN1CCN(CCOc2ccccc2OCc2ccccc2)CC1	0	-3	3	66*	4	4
COCCN(C(=O)CC1C(=O)NCCN1Cc1ccccc1OC)C(C)C (centres undefined)	0	0	9	4	/	/
CSc1ccc(CN2CCN(CCCc3ccccc3)CC2)cc1	0	4	1	64*	0	3
CCOC(=O)N1CCN(CC(=O)N2c3ccccc3CC2C)CC1 (centres undefined)	0	-1	0	67*	5	10
COc1cc(-c2c(C#N)c(N)[nH]c(=S)c2C#N)cc(OC)c1OC	0	0	3	-8	/	/
Fc1ccccc1CNC1CCN(Cc2ccccc2)CC1	0	0	0	51*	-12	0
O=C(CSc1nc(=O)n(CCCO)c2c1CCC2)N1CCCc2ccccc21	0	-1	5	15	/	/
COc1cc(CN2CCN(Cc3cccc(Cl)c3)CC2)c([N+](=O)[O-])cc1OC	0	1	-6	57*	20	24
CN(CCc1ccccn1)C(=O)c1ccccc1	0	0	4	60*	-9	-2
COc1cc(CN2CCN(Cc3cc(OC)c4c(c3)OCO4)CC2)cc2c1OCO2	0	1	-4	54*	15	24
COc1cc(OC)c(OC)cc1CN1CCN(Cc2ccccc2C)CC1	0	1	1	74*	-13	3
C=CCNc1nc(-c2ccc(O)cc2)cs1	0	-1	-23	70*	5	22
COc1cc(-c2nnc(-c3ccccc3Br)o2)cc(OC)c1OC	0	0	-6	-3	/	/
COc1cc(OC)c(OC)cc1CN1CCN(C2CCC(C)CC2)CC1 (centres undefined)	0	-2	-3	72*	1	-1
CC1=Nc2cc(C(=O)NCCN3CCOCC3)ccc2Sc2ccc(Cl)cc21	0	-1	1	9	/	/
C(=C\c1nnc2c3ccccc3ncn12)/c1ccccc1	0	-1	12	6	/	/
Cc1ccc(F)c(CN2CCN3C(=O)[C@@H]4CCCN4C(=O)[C@H]3C2)c1	1	-1	-1	16	/	/
